Sampled rows, rich in hits. Any-hit rate of the full collection: about 3.4%.
GPR151 ag: human GPR151 activation; Q8TDV0; activation, % at 11.2 µM; 1% of 650,000 active; PathHunter beta-arrestin GPR151 cells, luminescence; in the data active means activation above about 4.9%;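 further: 0% = median of compound wells and 100% = cells with positive control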
MITF inh: blocks human microphthalmia-associated transcription factor. AlphaScreen MITF homodimerization, bead proximity signal. inhibition, % at 2.6 µM. 0.91% of 650,000 active. AID 1259374; in the data active means inhibition above about 50%;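 further: 0% = vehicle wells with protein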
TEAD-YAP block: TEAD-YAP interaction inhibition | HEK-TIYL cells, TEAD-Gal4/YAP UAS-luciferase luminescence | 1.4% of 640,000 active | inhibition, % at 9.12 µM | AID 1259422; in the data active means inhibition above about 32%;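 further: 0% = median of test compound wells and 100% = reference inhibitor wells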
FBW7 activator: activators of human E3 ligase FBW7. Q969H0. AlphaScreen FBW7–phospho-cyclin E peptide binding, activator screen. normalized activity (activation), % at 26.1 µM. 0.13% of 650,000 active; in the data active means normalized activity above about 1.9%;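 further: purified mutant Fbw7 with reduced substrate affinity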
GPR151 conf act: human GPR151 activation, confirmation screen; shares compounds with GPR151 ag; 6,700 tested, under 10 active; AID 1508609; activation, % at 11.2 µM; GPR151 PathHunter beta-arrestin cells, luminescence, 90 min; % of EA-reagent control over plate median;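 active means mean percent activation across replicates above the confirmation screen cutoff of 4.91%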
GPR119 counter: activates human GPR119 in a GPR151 counter-screen. shares compounds with GPR151 ag. GPR119 PathHunter beta-arrestin cells, luminescence, 90 min; 0 = compound-well median, 100 = enzyme-acceptor control. AID 1508611. 0.3% of 6,700 active. activation, % at 11.2 µM;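 active means mean percent activation in the counterscreen above 29.09%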;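 further: counterscreen on off-target GPR119 to flag nonselective hits from the GPR151 activator screen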
Numbers without * were called inactive; x = no result given.

SMILES	GPR151 ag	MITF inh	TEAD-YAP block	FBW7 activator	GPR151 conf act	GPR119 counter
CCOCCn1c(=NC(=O)C2CC2)sc2cc(S(C)(=O)=O)ccc21	8.7*	3	1	0	1	7
CC(=N)c1c(O)c2cc([N+](=O)[O-])ccc2oc1=O	5.7*	0	9	0	0	1
CC(NCc1cc(Br)ccc1OCC(N)=O)C12CC3CC(CC(C3)C1)C2 (centres undefined)	7.6*	2	24	0	-1	-18
CCCCNC(=O)CC1Nc2c3ccccc3nc(=S)n2C1=O (centres undefined)	9.6*	14	-5	0	-2	-15
COC(=O)c1cccc(NC(=O)COc2ccccc2Cl)c1	0	7	31	0	x	x
COc1ccc(C(=O)Nc2ccc(-c3nc4cc(Cl)ccc4o3)c(O)c2)cc1OC	-1	13	-11	1	x	x
COc1ccccc1C1=N/C(=C\c2ccc(C)cc2)C(=O)O1	0	2	-6	0	x	x
O=C(/C=C/Nc1ccccc1O)c1ccco1	0	5	-49	0	x	x
Cc1ccc(Nc2c(N)c(=O)oc3ccccc23)cc1	17*	8	-10	0	0	-5
O=C(Nc1ncc(Cc2cccc(C(F)(F)F)c2)s1)c1cccc([N+](=O)[O-])c1	5.1*	-11	-2	0	0	-6
N#Cc1cc(N)c(Nc2ccccc2)cc1C#N	3	0	-4	0	x	x
Cc1noc(C)c1S(=O)(=O)N1CCN(Cc2nc(C(C)(C)C)cs2)CC1	2	0	0	0	x	x
Cc1ccc(-c2csc(/C(C#N)=C/c3ccsc3)n2)cc1	1	12	12	0	x	x
COCCn1c(SCC(=O)Nc2nc3ccccc3s2)nnc1C(C)C	1	-6	-6	0	x	x
CC(=O)c1cccc(CN2CCCC(CNC(=O)c3cccs3)C2)c1 (centres undefined)	10*	-2	3	0	0	-14
Cc1ncn(-c2ccc(Nc3ncc4cccc(-c5ccccc5F)c4n3)cc2)n1	-2	28	-14	1	x	x
N#CCc1nnc(N2CCOCC2)n1-c1ccccc1	3	1	-15	0	x	x
Cc1ccc(-c2cnc3ccc(NC4CCC(O)CC4)nn23)cc1C (centres undefined)	0	-21	-7	0	x	x
Cc1cc([N+](=O)[O-])ccc1N=c1c([N+](=O)[O-])nn(-c2ccc(Cl)cc2)n1O	1	15	4	0	x	x
CCOc1cc(/C=C2/N=C(c3cccc(C)c3)OC2=O)ccc1OS(C)(=O)=O	13*	9	12	1	-1	-18
COCCn1c(C)cc2c(c1=O)C(c1ccc(Cl)cc1Cl)C(C(=O)OC)=C(N)O2 (centres undefined)	7.1*	10	0	0	1	-6
COc1ccc(NC(=O)C2=C(C)NC(=S)NC2c2cc(OC)c(OC)c(OC)c2)cc1 (centres undefined)	2	19	3	1	x	x
Cc1c(Cl)cccc1NC(=O)/C(=C/c1cccc([N+](=O)[O-])c1)NC(=O)c1ccccc1F	-1	-21	-2	0	x	x
O=C(CSc1nc(Nc2ccc3c(c2)OCO3)c2ccccc2n1)N1CCN(c2ccccc2)CC1	2	-6	24	0	x	x
COc1ccc2cc(N=Cc3nc(-c4ccc([N+](=O)[O-])cc4)oc3O)cnc2c1	0	7	-5	0	x	x
Cc1cccc(OCC(=O)Nc2cccc(O)c2)c1	5.9*	-10	-18	0	0	-9
CC(C)CCn1c(=O)c2sccc2n2c(CCCC(=O)O)nnc12	5.2*	14	1	0	0	-2
COc1cccc(CNS(=O)(=O)c2ccc(-c3ncnc4[nH]ccc34)cc2F)c1	5.0*	28	-15	0	1	-7
CCn1c(=O)c2c(nc3n2CCCN3c2ccc(Br)cc2)n(C)c1=O	0	2	1	0	x	x
CN(CC(=O)Nc1ccc(Cl)cc1)CC(=O)Nc1ccc(C(N)=O)cc1	5.4*	-6	4	0	0	-9

Assay outcomes: PubChem, The Scripps Research Institute Molecular Screening Center
